Inconclusive results are not listed. A number with no mark means an inactive call. Activity calls are given as the source filed them. Calls come from the whole dose curve; as a rule, active = well fitted cell-killing curve with a large enough effect; inconclusive = small, poorly fitted or top-dose-only effect, or effect the other way; inactive = no such curve, though single readings can be large or run the other way.
Assay: Quantitative High-Throughput drug screen in 47 multiple myeloma cell lines against the NCATS MIPE library collection: OCIMY5_PLB cell viability assay (AID 1918988); note: nearly all actives have a fitted effect of over 65% in size
Details: OCI-MY5 myeloma viability, ATP luminescence, 48 h; series mostly up to 45.8 µM; viability, % of control: at the top concentration
Source text: PI: Beverly A. Mock Ph.D.
Laboratory of Cancer Biology and Genetics,
Center for Cancer Research, National Cancer Institute,
National Institute of Health, Bethesda, Maryland
Drug resistance and disease progression are common in multiple myeloma (MM) patients, underscoring the need for new therapeutic combinations. […] We hypothesized that effective combinations would reduce MYC expression and enhance p16 activity. […] These preclinical data identify potentially useful drug combinations for evaluation in drug-resistant MM and reveal potential mechanisms of combined drug sensitivity.
Described herein is the primary MIPE qHTS used to cherrypick compounds. Validated compounds were then further tested for potential synergistic activiy.
[1] Peat TJ, Gaikwad SM, Dubois W, Gyabaah-Kessie N, Zhang S, Gorjifard S, Phyo Z, Andres M, Hughitt VK, Simpson RM, Miller MA, Girvin AT, Taylor A, Williams D, D'Antonio N, Zhang Y, Rajagopalan A, Flietner E, Wilson K, Zhang X, Shinn P, Klumpp-Thomas C, McKnight C, Itkin Z, Chen L, Kazandijian D, Zhang J, Michalowski AM, Simmons JK, Keats J, Thomas CJ, Mock BA. Drug combinations identified by high-throughput screening promote cell cycle transition and upregulate Smad pathways in myeloma. Cancer Lett. 2023 Aug 1;568:216284. doi: 10.1016/j.canlet.2023.216284. Epub 2023 Jun 24. PMID: 37356470; PMCID: PMC10408729.
SEQUENCE No. (e.g., 1, 2, 3, etc.); […] (e.g., Cells, Incubation, Reagent, etc.); VALUE and DESCRIPTION.
1; Cells; 5 uL; white, solid bottom 1536-well Greiner assay plate.
2; Compounds; 23 nL; Kalypsis pin tool (Wako USA) equipped with a 1536-well pin head to transfer to the assay plates.
3; Incubation; 48 hours; 37C incubation.
4; Reagent;5uL; CellTiter Glo (Promega).
5; Detector; 425V; Luminescence; Viewlux PerkinElmer.
NOTES (numbers refer to Sequence numbers above)
1. The cell-based screening methods employed in this study were like those previously published. Briefly, the corresponding myeloma cell lines were screened in 1,536-well plates with 500 cells, 5-uL per well for inhibition of cell viability (assessed by measuring ATP levels with CellTiterGlo).
2. NCATS MIPE 4.0 library of approved and investigational drugs were added using the Kalypsis pin tool. Wells treated with DMSO only for 100% viability and media only for 0% viability were used as controls.
3. The assay plates were covered and incubated for 48 hours in a 37C, 5% CO2 incubator with controlled humidity.
4. After 48 hours, CellTilter-GloTM luminescent substrate mix (Promega) reagent was added to the assay plate and plates we incubated for 5 min at room temperature.
5. Signal was measured as median relative luminescence units on a ViewLux (PerkinElmer) multiplate reader.
[1] Heske CM, Davis MI, Baumgart JT, Wilson K, Gormally MV, Chen L, Zhang X, Ceribelli M, Duveau DY, Guha R, Ferrer M, Arnaldez FI, Ji J, Tran HL, Zhang Y, Mendoza A, Helman LJ, Thomas CJ. Matrix Screen Identifies Synergistic Combination of PARP Inhibitors and Nicotinamide Phosphoribosyltransferase (NAMPT) Inhibitors in Ewing Sarcoma. Clin Cancer Res. 2017 Dec 1;23(23):7301-7311. doi: 10.1158/1078-0432.CCR-17-1121. Epub 2017 Sep 12. PMID: 28899971; PMCID: PMC6636827.
Potency is the fitted concentration of half-maximal effect.

Which Potency does the source give for `COC[C@H]1OC(=O)c2coc3c2[C@@]1(C)C1=C(C3=O)C2CCC(=O)[C@@]2(C)C[C@H]1OC(C)=O` (stereo partly specified) here?
Its Potency is 14.8 µM (active).

For `CC(O)(CS(=O)(=O)c1ccc(F)cc1)C(=O)Nc1ccc(C#N)c(C(F)(F)F)c1` (stereo unspecified), which Potency is on record?
The Potency was 0.332 µM (active).

Which Potency does the source give for `Cn1cc(C2=C(c3cn(C4CCN(Cc5ccccn5)CC4)c4ccccc34)C(=O)NC2=O)c2ccccc21` here?
The Potency was 7.43 µM (active).

With `CNC(=O)c1ccc(N2C(=S)N(c3ccc(C#N)c(C(F)(F)F)c3)C(=O)C23CCC3)cc1F` as the compound, how does the Potency read?
The Potency was 1.32 µM (active).

Which Potency does the source give for `C[C@@H]1[C@@H](C(=O)C[C@H]2O[C@@H]3O[C@]4(C)CC[C@@H]5[C@H](C)CC[C@@H]([C@H]2C)[C@@]35OO4)O[C@@H]2O[C@]3(C)CC[C@H]4[C@H](C)CC[C@@H]1[C@@]24OO3` here?
The Potency was 0.332 µM (active).

With `COC[C@@H](NC(C)=O)C(=O)NCc1ccccc1` as the compound, how does the “viability, % of control” value read?
Its value is 163%.

For `CCCC(C)(COC(N)=O)COC(=O)NC(C)C` (stereo unspecified), which “viability, % of control” value is on record?
Its value is 162%.

For `O=P1(NCCCl)OCCCN1CCCl` (stereo unspecified), which Potency is on record?
Its Potency is 18.7 µM (active).

Which “viability, % of control” value does the source give for `CN(C)CCN(C)CCc1ccc(Cl)c(Cl)c1` here?
The value was 155%.

With `C=C(C)[C@H]1Cc2c(ccc3c2O[C@@H]2COc4cc(OC)c(OC)cc4[C@@H]2C3=O)O1` as the compound, how does the Potency read?
The Potency was 0.833 µM (active).

For `Fc1ccc(C(OCCN2CCN(CCCc3ccccc3)CC2)c2ccc(F)cc2)cc1`, which Potency is on record?
Its Potency is 13.2 µM (active).

With `CC1=C2C[C@@H]3[C@@H](CC=C4C[C@@H](O)CC[C@@]43C)[C@@H]2CC[C@]12O[C@H]1C[C@H](C)CN[C@H]1[C@H]2C` as the compound, how does the Potency read?
Its Potency is 11.8 µM (active).

With `CNC(=O)N1N=C(c2ccc(N)cc2)c2cc3c(cc2CC1C)OCO3` (stereo unspecified) as the compound, how does the Potency read?
The Potency was 3.72 µM (active).

With `Cn1c(CCCC(=O)O)nc2cc(N(CCCl)CCCl)ccc21` as the compound, how does the Potency read?
Its Potency is 8.33 µM (active).

With `Cc1cccc(C)c1NC(=O)CN1CCCC1=O` as the compound, how does the “viability, % of control” value read?
The value was 176%.

With `Cc1sc2c(c1C)C(c1ccc(Cl)cc1)=N[C@@H](CC(=O)OC(C)(C)C)c1nnc(C)n1-2` as the compound, how does the Potency read?
Its Potency is 0.132 µM (active).

With `C[C@@H]1[C@@H](CC(C[C@H]2O[C@@H]3O[C@]4(C)CC[C@@H]5[C@H](C)CC[C@@H]([C@H]2C)[C@@]35OO4)C[S+](=O)([O-])c2ccc(COC(=O)N(C)C)cc2)O[C@@H]2O[C@]3(C)CC[C@H]4[C@H](C)CC[C@@H]1[C@@]24OO3` (stereo partly specified) as the compound, how does the Potency read?
Its Potency is 0.209 µM (active).

For `Cc1cc(SCc2sc(-c3ccc(C(F)(F)F)c(F)c3)nc2C)ccc1OCC(=O)O`, which Potency is on record?
Its Potency is 13.2 µM (active).

For `C[C@@H]1O[C@@H](O[C@H]2C[C@@H](O)[C@]3(CO)[C@H]4[C@H](O)C[C@]5(C)[C@@H](C6=CC(=O)OC6)CC[C@]5(O)[C@@H]4CC[C@]3(O)C2)[C@H](O)[C@H](O)[C@H]1O`, which Potency is on record?
Its Potency is 0.0235 µM (active).

Which Potency does the source give for `N[C@@H](Cc1ccc(N(CCCl)CCCl)cc1)C(=O)O` here?
The Potency was 9.35 µM (active).

For `CN(C)CCc1ccc(O)cc1`, which “viability, % of control” value is on record?
Its value is 162%.

From PubChem BioAssay (NCATS)
